Screens from PubChem.
An excerpt weighted towards active compounds, which were near 3.5% of everything screened.
MITF inh: inhibitors of human MITF. O75030. AlphaScreen MITF homodimerization, bead proximity signal. inhibition, % at 2.6 µM. 650,000 compounds, 0.91% hits; in the data active means inhibition above about 50%
Target sequence (O75030 whole entry, looked up): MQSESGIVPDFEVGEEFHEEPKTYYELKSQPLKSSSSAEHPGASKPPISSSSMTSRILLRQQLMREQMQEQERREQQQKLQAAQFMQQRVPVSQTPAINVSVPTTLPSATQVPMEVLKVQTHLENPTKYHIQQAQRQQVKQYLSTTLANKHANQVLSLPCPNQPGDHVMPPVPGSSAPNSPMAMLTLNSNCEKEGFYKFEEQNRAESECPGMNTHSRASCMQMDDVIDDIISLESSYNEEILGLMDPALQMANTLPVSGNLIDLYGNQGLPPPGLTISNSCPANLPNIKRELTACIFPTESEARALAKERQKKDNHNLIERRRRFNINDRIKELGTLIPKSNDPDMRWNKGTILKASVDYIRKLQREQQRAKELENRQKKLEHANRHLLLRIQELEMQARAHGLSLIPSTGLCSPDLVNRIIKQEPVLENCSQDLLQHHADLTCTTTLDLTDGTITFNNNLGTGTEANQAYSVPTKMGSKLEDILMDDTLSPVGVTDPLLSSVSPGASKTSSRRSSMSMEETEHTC
FBW7 activator: activators of human E3 ligase FBW7; Q969H0; AlphaScreen FBW7–phospho-cyclin E peptide binding, activator screen; normalized activity (activation), % at 26.1 µM; 650,000 compounds, 0.13% hits; in the data active means normalized activity above about 1.9%;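 further: purified mutant Fbw7 with reduced substrate affinity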
TEAD-YAP block: TEAD-YAP interaction inhibition; AID 1259422; HEK-TIYL cells, TEAD-Gal4/YAP UAS-luciferase luminescence; inhibition, % at 9.12 µM; 640,000 compounds, 1.4% hits; in the data active means inhibition above about 32%
GPR151 activ: human GPR151 activation; activation, % at 11.2 µM; PathHunter beta-arrestin GPR151 cells, luminescence; 650,000 compounds, 1% hits; in the data active means activation above about 4.9%
Of the large screens only hits and unclear results are named; the others gave an inactive call.

Brc1ccc(Nc2nc(-c3ccccn3)cs2)cc1	none
N#CC1=C(N)Oc2c([nH]c(=O)[nH]c2=O)C1c1cccc([N+](=O)[O-])c1 (stereo not given)	none
C/C(N)=C(/C#N)C(=O)CSc1ccc(C)c(C)c1	TEAD-YAP block 36.2
O=C(N/N=C/c1cc(Br)cc(Br)c1O)c1cccnc1	TEAD-YAP block 33
CCCCN(C)c1nnc(NC(=O)Nc2ccc(CC(=O)OCC)cc2)s1	none
COc1ccc(CC(=O)Nc2cc3cc(-c4cnn(C)c4)ccc3cn2)cc1	TEAD-YAP block 72
Cc1cc(/C=N/NC(=O)c2cccc(N(C)C)c2)c(C)n1-c1cc(C(=O)O)cc(C(=O)O)c1	MITF inh 52
CCOC(=O)c1cnc2c(OC)cccc2c1NC1CCCCCC1	TEAD-YAP block 66
O=C(c1ccc(CS(=O)(=O)Cc2ccccc2F)o1)N1CCOCC1	none
O=C(Nc1nnc2n1CCCS2)c1ccccc1F	none
CCc1ccc(CN2CCC3(CC2)CC3C(=O)N2CCN(Cc3ccccc3)CC2)o1 (stereo not given)	none
CCOCc1cc(CN2CCN(c3ccccc3)CC2)c(O)c2ncccc12	MITF inh 95, TEAD-YAP block 59
COc1ccc(C(=O)NC(NCCC23CC4CC(CC(C4)C2)C3)(C(F)(F)F)C(F)(F)F)cc1	none
Cc1ccc(-c2csc(Nc3ccc4c(c3)OCO4)n2)cc1	none
Cc1[nH]nc2ccc(Nc3nccc(-c4cncc(N5CCOCC5)c4)n3)cc12	TEAD-YAP block 76.7
COc1cccc(C(=O)Nc2ccccc2C(=O)Nc2ccccc2OC)c1	TEAD-YAP block 42.5
COc1ccc(CCNc2nc(NC3CCC(O)CC3)nc3c2ncn3-c2ccccc2)cc1 (stereo not given)	TEAD-YAP block 48.5
CCOc1ccc(C(=O)n2sc(=O)c3ccccc32)cc1	none
CCC(=O)Nc1ccc2nn(-c3ccccc3)nc2c1	TEAD-YAP block 37.4
Cc1nc(NC(=O)C2CN(c3nc4c(F)cccc4s3)C2)sc1C	none
Fc1ccc(-n2ncc3c(N4CCOCC4)ncnc32)cc1	TEAD-YAP block 76.9
Oc1ccc(/C=N/Nc2nnc3c(n2)[nH]c2ccccc23)c(O)c1	TEAD-YAP block 56
Cc1nc(NCCNC(=O)COc2ccccc2)c2c3c(sc2n1)CCCC3	TEAD-YAP block 45.4
COc1cccc(/C=N\Nc2ccccn2)c1O	MITF inh 61
CC(C)c1ccc(OCC(=O)Nc2ncn[nH]2)c(Br)c1	TEAD-YAP block 63.2
COc1ccc(/C=C/C(=O)c2ccc(S(=O)(=O)NCc3cccnc3)cc2)cc1	TEAD-YAP block 35
CCN(CC)C(=O)C1CCCN(c2nc(Nc3ccc(NC(C)=O)cc3)c3ncn(C(C)C)c3n2)C1 (stereo not given)	TEAD-YAP block 46
Cc1ccc2cc3c(nc2c1)-c1ccccc1C3	TEAD-YAP block 60
COc1ccc(NC(=O)NCc2noc3ccccc23)c(OC)c1	none
CC(NCCc1ccccc1)C(=O)NC(=O)NC1CCCCC1 (stereo not given)	none
OCc1cn(-c2ccccc2)nc1-c1ccc2c(c1)OCCO2	none
Cc1ccc(C(=O)/C=C/Nc2cccc(O)c2)cc1	TEAD-YAP block 92
COc1ccc(C(=O)O/N=C(\N)c2ccccn2)cc1OC	none
Cc1ccc(S(=O)(=O)Nc2ccccc2C(=O)Nc2nc3c(C)cccc3s2)cc1	TEAD-YAP block 46
CCCNc1ccc2ncc(-c3ccc(O)cc3)n2n1	TEAD-YAP block 77
O=C(NCc1ccccc1)c1cccc(Cl)c1	none
CC1=CC2=NC(=O)/C(=C\c3cc(C)n(-c4ccc(Cl)cc4)c3C)C(=N)N2O1	none
N#Cc1c(NC(=O)COc2cccc3ccccc23)sc2c1CCCC2	FBW7 activator 2.0
O=c1c(-c2ccccc2)c(N2CCN(c3cccc(Cl)c3)CC2)c1=O	none
CCOC(=O)CNC(=O)CSc1nc2sc3c(c2c(=O)[nH]1)CCC(C)C3 (stereo not given)	TEAD-YAP block 89
Cc1ccc(/C=c2/sc3nc4ccccc4n3c2=O)cc1	TEAD-YAP block 73
O=C(Nc1ccc2nn(-c3ccccc3)nc2c1)C(Cl)(Cl)Cl	none
N#CC1=C(N)C(C#N)(C#N)C(c2ccc(O)cc2)C2CCCC=C12 (stereo not given)	none
CC(C)[C@H]1CN(Cc2ccccc2F)CCN1C(=O)c1ccc2c(c1)n(C)c(=O)n2C	none
CCN(CC)c1nc(C)nc2sc(C(=O)Nc3ccccc3F)c(C)c12	none
CC1CCCC(NC(=O)C2N(Cc3ccc(Cl)cc3)C(=O)C3C(C(=O)Nc4ccc(Cl)cc4)C4C=CC32O4)C1C (stereo not given)	none
O=C(O)CCCN1C(=O)/C(=C/c2ccc(O)cc2)SC1=S	TEAD-YAP block 75
COc1ccccc1-n1c(-c2cnccn2)n[nH]c1=S	none
COc1ccc(C2Nc3ccccc3C(=O)N2c2ccc3ccccc3c2)cc1 (stereo not given)	TEAD-YAP block 64
CCN1CCN(CC(=O)c2cc(C)n(-c3ccc(F)cc3)c2C)CC1	MITF inh 80
O=C(Nc1ccncc1)c1ccccc1CCc1ccccc1	none
COC(=O)c1c(C)oc2ccc(N(C(=O)c3cccc([N+](=O)[O-])c3)S(=O)(=O)c3ccc(C)cc3)cc12	none
COc1ccc2c(c1)-c1c(sn(-c3ccccc3OC)c1=S)C(C)(C)N2	none
